{"source": "PubChem BioAssay (Tox21)", "note": "Records with an inconclusive call do not appear. Where a call stands in place of a potency, no number is given. Activity calls are given as the source filed them. Calls follow the shape of the dose curve; as a rule, active = well fitted activation curve with a large enough effect in the repeat runs; inconclusive = weak or mixed curves; inactive = flat fitted curve, though single readings scatter."}
{"test": "A CellTox Green Cytotoxicity Assay to monitor cytotoxicity in HEK293 cells - 32 hour (AID 1224881); also: nearly all actives have a fitted effect of over 40% in size", "conditions": "CellTox Green fluorescence; series mostly up to 76.8 µM", "summary_of_the_method": "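HEK293 cells premixed with CellTox Green dye were seeded at 600 cells/well and left 5 h at 37 C/5% CO2 before pin transfer of 23 nL compound in DMSO. Fluorescence from dye bound to dead-cell DNA was read during 40 h treatment.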"}
{"smiles": "CC(C)(C)c1cc(Cc2cc(C(C)(C)C)c(O)c(C(C)(C)C)c2)cc(C(C)(C)C)c1O", "Potency": "inactive"}
{"smiles": "COC(=O)c1cccnc1", "Potency": "inactive"}
{"smiles": "CCCCCCC=O", "Potency": "inactive"}
{"smiles": "CCCCC(C=O)CC", "note": "(configuration not stated)", "Potency": "inactive"}
{"smiles": "CC(O)CC(C)(C)O", "note": "(configuration not stated)", "Potency": "inactive"}
{"smiles": "O=c1[nH]cnc2[nH]ncc12", "Potency": "inactive"}
{"smiles": "CCCCCCCCCCCCCCCC(=O)OC(C)C", "Potency": "inactive"}
{"smiles": "CC(=O)OC1CC(C)OC(C)O1", "note": "(configuration not stated)", "Potency": "inactive"}
{"smiles": "CC1(C)NC(=O)NC1=O", "Potency": "inactive"}
{"smiles": "Clc1ccccn1", "Potency": "inactive"}
{"smiles": "CC(=O)OCCOC(C)=O", "Potency": "inactive"}
{"smiles": "CCc1ccccc1CC", "Potency": "inactive"}
{"smiles": "CC(C)OC(=O)COc1ccc(Cl)cc1Cl", "Potency": "inactive"}
{"smiles": "COc1ccc(N)c(C)c1", "Potency": "inactive"}
{"smiles": "CC(C)(Oc1ccc(CCNC(=O)c2ccc(Cl)cc2)cc1)C(=O)O", "Potency": "inactive"}
{"smiles": "O=C1C(c2[nH]c3ccccc3c2O)=Nc2ccccc21", "Potency": "inactive"}
{"smiles": "O=C(OCC1CCC2OC2C1)C1CCC2OC2C1", "note": "(configuration not stated)", "Potency": "inactive"}
{"smiles": "O=C(O)Cn1c(=O)n(Cc2ccc(Br)cc2F)c(=O)c2ccc(Cl)cc21", "Potency": "inactive"}
{"smiles": "CCCCCCCC=O", "Potency": "inactive"}
{"smiles": "C[C@]12CCC(=O)C=C1CC[C@@H]1[C@@H]2[C@@H](O)C[C@@]2(C)[C@H]1CC[C@]2(O)C(=O)CO", "Potency": "inactive"}
{"smiles": "CCOCCOCCOCCO", "Potency": "inactive"}
{"smiles": "C[Si]1(C)O[Si](C)(C)O[Si](C)(C)O[Si](C)(C)O1", "Potency": "inactive"}
{"smiles": "N[C@H](Cc1c[nH]c2ccccc12)C(=O)O", "Potency": "inactive"}
{"smiles": "O=C(O)c1ccc(S(=O)(=O)N(Cl)Cl)cc1", "Potency": "inactive"}
{"smiles": "CC(=O)OCc1ccccc1", "Potency": "inactive"}
{"smiles": "COc1ccc(CCC(C)=O)cc1", "Potency": "inactive"}
{"smiles": "CC1(C)OC[C@@H]2O[C@@]3(C(=O)O)OC(C)(C)O[C@H]3[C@@H]2O1", "Potency": "inactive"}
{"smiles": "CCNC(=S)NCC", "Potency": "inactive"}
{"smiles": "CN(C)c1ccc(O)c2c1C[C@H]1C[C@H]3[C@H](N(C)C)C(=O)C(C(N)=O)=C(O)[C@@]3(O)C(=O)C1=C2O", "Potency": "inactive"}
{"smiles": "CCCOC(=O)c1ccccc1", "Potency": "inactive"}
{"smiles": "CNC(=S)N(C)C", "Potency": "inactive"}
{"smiles": "C=CC[N+](C)(C)CC=C", "Potency": "inactive"}
{"smiles": "NCCN1CCNCC1", "Potency": "inactive"}
{"smiles": "CCCCCCCCCCN", "Potency": "inactive"}
{"test": "A CellTox Green Cytotoxicity Assay to monitor cytotoxicity in HepG2 cells - 0 hour (AID 1224882); also: nearly all actives have a fitted effect of over 35% in size", "conditions": "CellTox Green fluorescence; series mostly up to 76.8 µM", "summary_of_the_method": "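HepG2 cells were seeded together with the CellTox Green dye at 600 cells/well, left 5 h at 37 C/5% CO2, then given compounds in DMSO. Fluorescence from dye bound to dead-cell DNA was read repeatedly over 40 h of treatment at 37 C.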"}
{"smiles": "CC(C)(C)c1cc(Cc2cc(C(C)(C)C)c(O)c(C(C)(C)C)c2)cc(C(C)(C)C)c1O", "outcome": "inactive"}
{"smiles": "COC(=O)c1cccnc1", "outcome": "inactive"}
{"smiles": "CCCCCCC=O", "outcome": "inactive"}
{"smiles": "CCCCC(C=O)CC", "note": "(configuration not stated)", "outcome": "inactive"}
{"smiles": "CC(O)CC(C)(C)O", "note": "(configuration not stated)", "outcome": "inactive"}
{"smiles": "O=c1[nH]cnc2[nH]ncc12", "outcome": "inactive"}
{"smiles": "CCCCCCCCCCCCCCCC(=O)OC(C)C", "outcome": "inactive"}
{"smiles": "CC(=O)OC1CC(C)OC(C)O1", "note": "(configuration not stated)", "outcome": "inactive"}
{"smiles": "CC1(C)NC(=O)NC1=O", "outcome": "inactive"}
{"smiles": "Clc1ccccn1", "outcome": "inactive"}
{"smiles": "CC(=O)OCCOC(C)=O", "outcome": "inactive"}
{"smiles": "CCc1ccccc1CC", "outcome": "inactive"}
{"smiles": "CC(C)OC(=O)COc1ccc(Cl)cc1Cl", "outcome": "inactive"}
{"smiles": "COc1ccc(N)c(C)c1", "outcome": "inactive"}
{"smiles": "c1ccc2c(c1)Cc1ccccc1-2", "outcome": "inactive"}
{"smiles": "CC(C)(Oc1ccc(CCNC(=O)c2ccc(Cl)cc2)cc1)C(=O)O", "outcome": "inactive"}
{"smiles": "O=C1C(c2[nH]c3ccccc3c2O)=Nc2ccccc21", "outcome": "inactive"}
{"smiles": "O=C(OCC1CCC2OC2C1)C1CCC2OC2C1", "note": "(configuration not stated)", "outcome": "inactive"}
{"smiles": "CCCCCCCCCCCCCCCCO", "outcome": "inactive"}
{"smiles": "O=C(O)Cn1c(=O)n(Cc2ccc(Br)cc2F)c(=O)c2ccc(Cl)cc21", "outcome": "inactive"}
{"smiles": "CCCCCCCC=O", "outcome": "inactive"}
{"smiles": "C[C@]12CCC(=O)C=C1CC[C@@H]1[C@@H]2[C@@H](O)C[C@@]2(C)[C@H]1CC[C@]2(O)C(=O)CO", "outcome": "inactive"}
{"smiles": "CCOCCOCCOCCO", "outcome": "inactive"}
{"smiles": "C[Si]1(C)O[Si](C)(C)O[Si](C)(C)O[Si](C)(C)O1", "outcome": "inactive"}
{"smiles": "N[C@H](Cc1c[nH]c2ccccc12)C(=O)O", "outcome": "inactive"}
{"smiles": "O=C(O)c1ccc(S(=O)(=O)N(Cl)Cl)cc1", "outcome": "inactive"}
{"smiles": "CC(=O)OCc1ccccc1", "outcome": "inactive"}
{"smiles": "COc1ccc(CCC(C)=O)cc1", "outcome": "inactive"}
{"smiles": "CC1(C)OC[C@@H]2O[C@@]3(C(=O)O)OC(C)(C)O[C@H]3[C@@H]2O1", "outcome": "inactive"}
{"smiles": "CCNC(=S)NCC", "outcome": "inactive"}
{"smiles": "CN(C)c1ccc(O)c2c1C[C@H]1C[C@H]3[C@H](N(C)C)C(=O)C(C(N)=O)=C(O)[C@@]3(O)C(=O)C1=C2O", "outcome": "inactive"}
{"smiles": "Cc1ccc(C(C)C)c(O)c1", "outcome": "inactive"}
{"smiles": "OCc1cccc(Oc2ccccc2)c1", "outcome": "inactive"}
{"smiles": "CCCOC(=O)c1ccccc1", "outcome": "inactive"}
{"smiles": "CNC(=S)N(C)C", "outcome": "inactive"}
{"smiles": "C=CC[N+](C)(C)CC=C", "outcome": "inactive"}
{"smiles": "NCCN1CCNCC1", "outcome": "inactive"}
{"smiles": "CCCCCCCCCCN", "outcome": "inactive"}
